# GPR151 activ – activators of human GPR151, primary screen, cell-based, PathHunter beta-arrestin, luminescence. actives 1% (n = 650,000). PathHunter beta-arrestin GPR151 cells. AID 1508602, 2020. activation, % at 11.2 µM; in the data active = activation above about 4.9%
# Target sequence (Q8TDV0 whole entry, looked up): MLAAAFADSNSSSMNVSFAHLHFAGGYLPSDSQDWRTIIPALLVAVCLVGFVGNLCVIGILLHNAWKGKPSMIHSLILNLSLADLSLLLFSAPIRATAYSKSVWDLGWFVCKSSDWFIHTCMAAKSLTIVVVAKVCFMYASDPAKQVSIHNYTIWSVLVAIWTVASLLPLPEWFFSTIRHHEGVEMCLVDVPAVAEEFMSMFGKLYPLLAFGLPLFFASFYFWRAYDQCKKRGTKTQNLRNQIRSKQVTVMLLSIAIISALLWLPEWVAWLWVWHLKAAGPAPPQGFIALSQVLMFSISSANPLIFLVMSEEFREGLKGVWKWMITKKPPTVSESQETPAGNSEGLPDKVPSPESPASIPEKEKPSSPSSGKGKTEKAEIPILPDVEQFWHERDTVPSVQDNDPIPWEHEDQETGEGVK
# FBW7 activator – FBW7 E3 ligase activators, primary screen, biochemical, AlphaScreen, human | F-box/WD repeat-containing protein 7 (Homo sapiens), Q969H0 | AlphaScreen FBW7–phospho-cyclin E peptide binding, activator screen | normalized activity (activation), % at 26.1 µM | actives 0.13% (n = 650,000) | AID 1259310, 2017; in the data active = normalized activity above about 1.9%;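 note: purified mutant Fbw7 with reduced substrate affinity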
# TEAD-YAP block – TEAD-YAP interaction inhibition, primary screen, TEAD-YAP interaction inhibitor project, luminescence, HEK-TIYL cells. TEAD-Gal4/YAP UAS-luciferase luminescence. inhibition, % at 9.12 µM. actives 1.4% (n = 640,000); in the data active = inhibition above about 32%
# MITF primary – MITF inhibitors, primary screen, biochemical, AlphaScreen, human. actives 0.91% (n = 650,000). inhibition, % at 2.6 µM. AlphaScreen MITF homodimerization, bead proximity signal. Microphthalmia-associated transcription factor (Homo sapiens), O75030. AID 1259374, 2018; in the data active = inhibition above about 50%
# MITF confirm – MITF inhibitors, retest of hits, confirmation, biochemical, AlphaScreen, triplicate. shares compounds with MITF primary. AlphaScreen MITF homodimerization, biotin/His-MITF beads. inhibition, % at 2.6 µM. actives 16% (n = 4,700). AID 1259372, 2018;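 active = inhibition above a cutoff derived from the DMSO control wells, cut at about 28% in these data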;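 note: inhibitors lower the bead chemiluminescence by keeping MITF from dimerizing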
# AS interf DR – AlphaScreen optical interference compounds, dose response, counter-screen, biochemical, HTS; shares compounds with MITF primary; AlphaScreen optical interference counterscreen, cell-free; IC50, µM; actives 6% (n = 480); call rule not given here
# AlphaScreen intf2 – AlphaScreen optical interference compounds, counter-screen for MITF inhibitor project, biochemical, triplicate; shares compounds with MITF primary; LysRS AlphaScreen counterscreen, signal interference; inhibition, % at 2.6 µM; actives 7.6% (n = 4,700); AID 1259376, 2018;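 active = inhibition above a cutoff derived from the DMSO control wells, cut at about 30% in these data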
# Hits are given with their value; 0 = inactive; - = no result given. Hits are enriched below; roughly 3.4% of the tested compounds scored in any of these assays.
SMILES,GPR151 activ,FBW7 activator,TEAD-YAP block,MITF primary,MITF confirm,AlphaScreen intf2,others
CCCCc1ccc(NC(=S)NN2CCOCC2)cc1,0,0,0,0,-,-,
CSc1ccc(CN2CCN(CC3CC4C=CC3C4)CC2)cc1 (configuration not stated),0,0,0,62,0,0,
CC(C)c1cc(C(C)C)c(S(=O)(=O)NC(CO)(CO)CO)c(C(C)C)c1,0,0,0,0,-,-,
COc1ccc(OCC2c3cc(OC)c(OC)cc3CCN2C(=O)/C=C/c2cc(OC)c(OC)c(OC)c2)cc1 (configuration not stated),0,0,0,0,-,-,
COc1ccc(CCNCCN2CCOCC2)cc1,0,0,0,84,0,0,
COc1ccc(-n2nnnc2C2CCN(S(=O)(=O)c3cccs3)CC2)cc1,0,0,0,0,-,-,
COC(=O)CNCc1ccc(Cl)c(Cl)c1,0,0,0,0,-,-,
Cc1ccc(CNC(=O)CSc2nc3cc4c(cc3c(=O)n2Cc2ccc(C(=O)N3CCN(c5ccccc5)CC3)cc2)OCO4)cc1,0,0,0,0,-,-,
O=C(Nc1ccc(N2CCOCC2)cc1)c1cc(N2CCCC2CO)nc2ccccc12 (configuration not stated),0,0,0,0,-,-,
O=C(NCC1CCCN(Cc2nc3c(s2)CCCC3)C1)c1cccnc1 (configuration not stated),0,0,0,0,-,-,
CN(C)CCNCCCOc1ccccc1-c1ccccc1,0,0,0,74,0,0,
COc1ccc(-c2noc(CN3CCCCC3CO)n2)c(OC)c1OC (configuration not stated),0,0,0,0,-,-,
OCCN1CCN(c2nccn3c(-c4ccccc4Oc4ccccc4)cnc23)CC1,0,0,0,0,-,-,
Nc1n[nH]c(CC(=O)N(Cc2ccccc2)C2(C(=O)Nc3ccccc3)CCCCC2)n1,0,0,0,70,109,101,
COc1cc(C(=O)NC(c2ccccc2)c2cc(Cl)c3cccnc3c2O)cc(OC)c1OC (configuration not stated),0,0,0,0,-,-,
CCOC(=O)CCCCC(=O)c1[nH]c(=O)[nH]c1C,0,0,0,115.4,118.5,98.6,
O=C(CN1CCC(Cn2cnc3ccccc32)CC1)N1CCc2ccccc21,0,0,35.1,81.5,0,0,
CC(C)N1CCN(Cc2cccc(OCCO)c2)CC1CCO (configuration not stated),0,0,0,0,-,-,
CCC(C1=C(O)CC(C)(C)CC1=O)C1C(=O)CC(C)(C)CC1=O (configuration not stated),0,0,0,53,0,0,
Clc1cccc(CN2CCN(C3CCCCCC3)CC2)c1,0,0,0,69,0,0,
Cc1nc(NCc2c(C)nn(C)c2Cl)sc1-c1ccn(C2CCOC2)n1 (configuration not stated),0,0,0,54,0,0,
Cc1nnn(C23CC4CC(CC(C(=O)N5CCN(c6ccccn6)CC5)(C4)C2)C3)n1,0,0,0,0,-,-,
CC1CCN(Cc2nc3c([nH]2)c(=O)n(C)c(=O)n3C)CC1,0,0,0,0,-,-,
O=C(c1cccs1)N(Cc1cc2cc3c(cc2[nH]c1=O)OCCO3)CC1CCCO1 (configuration not stated),0,0,0,0,-,-,
CN(C)C=Nc1ccnc(C(F)(F)F)c1C(=O)c1ccccc1,0,0,0,0,-,-,
SMILES,GPR151 activ,FBW7 activator,TEAD-YAP block,MITF primary,MITF confirm,AlphaScreen intf2,others
O=C(COC(=O)c1cc([N+](=O)[O-])ccc1NCCO)Nc1ccc(Cl)cc1F,0,0,0,0,-,-,
O=S(=O)(NCc1ccsc1)c1ccc(F)c(Cl)c1,0,0,0,62,0,0,
CCc1ccc(-c2cc(C(=O)Nc3cc(C(=O)OC)cc(C(=O)OC)c3)c3ccccc3n2)cc1,0,0,0,53,0,0,
CN(C)CC(C)(C)CNCC(=O)Nc1ccc2c(c1)OC(F)(F)O2,0,0,0,55.5,0,0,
Cc1ccc(NS(=O)(=O)c2cccc(C(=O)NNC(=O)NC3CCCCC3)c2)c(C)c1,0,0,0,71,0,0,
O=C(CN1CCN(c2ccccc2)CC1)Nc1c2c(nc3c1CCC3)CCCC2,0,0,0,0,-,-,
CCCN1CCCc2cc(CCNS(C)(=O)=O)ccc21,0,0,0,51,0,0,
S=c1[nH]nc(-c2cccnc2)n1/N=C/C=C/c1ccco1,0,0,0,71,77,0,AS interf DR=0
Cc1ccc2nsnc2c1NC(=O)c1ncn[nH]1,0,0,0,53,0,0,
COC(=O)CCc1cc2c(C)cc(=O)oc2cc1OCc1ccc(C)cc1,0,0,0,78,38,0,AS interf DR=0
Cc1ccc(OCCCN(C)C)c([N+](=O)[O-])c1,0,0,0,68,0,0,
O=C(/C=C/c1cn(-c2nc(-c3ccccc3)c3cc(Br)ccc3n2)[n+](-c2ccccc2)c1)c1ccccc1,0,0,0,77,0,0,
O=[N+]([O-])c1ccc(N2CCN(Cc3ccncc3)CC2)cc1,0,0,0,61,0,0,
CC(=O)Oc1ccc(C(=O)Nc2cccc(C(=O)NC(C)(C)C)c2)cc1,0,0,0,0,-,-,
O=C(NC1c2ccccc2-c2ccccc21)c1ccccc1,0,0,0,0,-,-,
O=[N+]([O-])c1nn(-c2ccc(Cl)cc2)n(O)c1=Nc1ccc(Cl)cc1,0,0,0,0,-,-,
O=C(/C=C/c1ccco1)N1CCN(Cc2nc3ccccc3n2Cc2ccccc2)CC1,0,0,0,60,0,0,
Fc1cc(-c2cn[nH]c2)cc(-c2ccnc(Nc3ccc(-n4cnc(C(F)(F)F)n4)cc3)n2)c1,0,0,0,0,-,-,
Cc1cccc(C)c1NC(=O)CNCCN1CCOCC1,0,0,0,92.3,0,0,
O=C(C1CCN(Cc2nc3ccccc3[nH]2)CC1)N1CCc2ccccc2C1,0,0,0,62,0,0,
OCCN1CCN(Cc2ccc(-c3ccccc3)cc2)CC1,0,0,0,61,0,0,
COc1cc(NC(=O)c2sc3nc(N)c(C#N)cc3c2N)cc(OC)c1OC,0,0,0,0,-,-,
O=C(CNCc1cccnc1)N(c1ccccc1)c1ccccc1,0,0,0,95,0,0,
COc1ccc2c(c1)C(C)CC(C)(C)N2C(=O)CNCCN1CCOCC1 (configuration not stated),0,0,0,88,0,0,
COCCn1c(SCC(=O)NC(C)(C)C)nnc1-c1ccco1,0,0,0,0,-,-,
Cc1cc(Cl)cc(Cl)c1OCCCCNCCN1CCOCC1,0,0,0,62,0,0,
COc1ccc(CN2CCCC(C(=O)N3CCCCCC3)C2)cc1OC (configuration not stated),0,0,0,60.1,0,0,
O=C1NC2(CCN(C(=O)c3cccc4nccnc34)CC2)Oc2ccccc21,0,0,0,0,-,-,
CCCN1CCC(NCCc2ccc(Cl)cc2)CC1,0,0,0,51,0,0,

# Source: PubChem BioAssay (The Scripps Research Institute Molecular Screening Center)
